Measurements: the supplement of paper PMC10849652
Of roughly 7,900 targets only a part is listed; those with a hit were picked by preference. About 0.6% of all pairs of compound and target were hits.

Key:
Assay in all cases: log2 fold change, soluble protein after heating vs DMSO (PISA); higher = thermal stabilisation; K562 cells, 10 uM, 30 min; active = over 0.2 and 3.5 SD of the protein, either way, in both replicates (recomputed)
[1] = compound: Cc1ccc(NC(=O)c2ccc(CN3CC[C@H](N(C)C)C3)c(C(F)(F)F)c2)cc1Nc1nccc(-c2cncnc2)n1 [bafetinib]
How it was run: (§1)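 K562 cells at 2×10^6 cells/mL were given 10 μM compound for 30 min. Aliquots then went through 3 min of heating across 48°C-58°C, were pooled, and were extracted in PBS with 0.5% NP-40 at 4°C, and the supernatant after 21,000xg for 90 min was quantified by TMTpro 16plex LC-MS/MS with channel sums equalised. Thermal stability relative to control samples, from duplicates, is given as log2 fold change.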

[2] = compound: Cc1cccc(CC(=O)N2CCc3c2ccc(-c2cn(C)c4ncnc(N)c24)c3F)n1
How it was run: as §1

[3] = compound: Cc1cn(-c2cc(NC(=O)c3ccc(C)c(Nc4nccc(-c5cccnc5)n4)c3)cc(C(F)(F)F)c2)cn1 [nilotinib]
How it was run: as §1

[4] = compound: Cc1nc(Nc2n[nH]c3c2CN(C(=O)N[C@H](CN(C)C)c2ccccc2)C3(C)C)c2sccc2n1
How it was run: as §1

[5] = compound: Cc1nc(Nc2ncc(C(=O)Nc3c(C)cccc3Cl)s2)cc(N2CCN(CCO)CC2)n1 [dasatinib]
How it was run: as §1

[6] = compound: Cc1ncc(-c2ccnc(Nc3ccc(S(C)(=O)=O)cc3)n2)n1C(C)C
How it was run: as §1

[7] = compound: Cn1cc(-c2ccc3c(c2)CCN3C(=O)Cc2cccc(C(F)(F)F)c2)c2c(N)ncnc21
How it was run: as §1

[8] = compound: Cn1cc(-c2ccc3nnc(C(F)(F)c4ccc5ncccc5c4)n3n2)cn1
How it was run: as §1

[9] = compound: Cn1cncc1[C@@](N)(c1ccc(Cl)cc1)c1ccc2c(c1)c(-c1cccc(Cl)c1)cc(=O)n2C [tipifarnib]
How it was run: as §1

[10] = compound: FC(F)(F)c1ccc(/C=C/c2nc(COc3ccc(CCCCn4ccnn4)cc3)co2)cc1 [mubritinib]
How it was run: as §1

[11] = compound: NC(=O)Nc1cc(-c2cccc(F)c2)sc1C(=O)N[C@H]1CCCNC1
How it was run: as §1

[12] = compound: NC(=O)c1cnc(N[C@@H]2CCCC[C@@H]2N)nc1Nc1cccc(-n2nccn2)c1
How it was run: as §1

[13] = compound: NC1(c2ccc(-c3nc4ccn5c(=O)[nH]nc5c4cc3-c3ccccc3)cc2)CCC1
How it was run: as §1

[14] = compound: NCC(=O)Nc1ccc(-n2nc(C(F)(F)F)cc2-c2ccc3c(ccc4ccccc43)c2)cc1
How it was run: as §1

[15] = compound: Nc1ccccc1NC(=O)c1ccc(CNC(=O)OCc2cccnc2)cc1 [entinostat]
How it was run: as §1

[16] = compound: O=C(CCCCCCC(=O)Nc1ccccc1)NO [vorinostat]
How it was run: as §1

[17] = compound: O=C(CCCCCCNC(=O)c1cnc(N(c2ccccc2)c2ccccc2Cl)nc1)NO [citarinostat]
How it was run: as §1

[18] = compound: O=C(O)c1ccc2c(c1)nc(Nc1cccc(Cl)c1)c1ccncc12 [silmitasertib]
How it was run: as §1

[19] = compound: O=C1NC(=O)C(c2cnc3ccccn23)=C1c1cn2c3c(cc(F)cc13)CN(C(=O)N1CCCCC1)CC2
How it was run: as §1

[20] = compound: c1cc(OCCN2CCCCC2)cc(-c2n[nH]c3ccc(-c4nnc[nH]4)cc23)c1
How it was run: as §1

Measured: log2 fold change

PCK2 (UniProt Q16822)
Sequence of UniProt Q16822 (Q16822 whole entry, looked up): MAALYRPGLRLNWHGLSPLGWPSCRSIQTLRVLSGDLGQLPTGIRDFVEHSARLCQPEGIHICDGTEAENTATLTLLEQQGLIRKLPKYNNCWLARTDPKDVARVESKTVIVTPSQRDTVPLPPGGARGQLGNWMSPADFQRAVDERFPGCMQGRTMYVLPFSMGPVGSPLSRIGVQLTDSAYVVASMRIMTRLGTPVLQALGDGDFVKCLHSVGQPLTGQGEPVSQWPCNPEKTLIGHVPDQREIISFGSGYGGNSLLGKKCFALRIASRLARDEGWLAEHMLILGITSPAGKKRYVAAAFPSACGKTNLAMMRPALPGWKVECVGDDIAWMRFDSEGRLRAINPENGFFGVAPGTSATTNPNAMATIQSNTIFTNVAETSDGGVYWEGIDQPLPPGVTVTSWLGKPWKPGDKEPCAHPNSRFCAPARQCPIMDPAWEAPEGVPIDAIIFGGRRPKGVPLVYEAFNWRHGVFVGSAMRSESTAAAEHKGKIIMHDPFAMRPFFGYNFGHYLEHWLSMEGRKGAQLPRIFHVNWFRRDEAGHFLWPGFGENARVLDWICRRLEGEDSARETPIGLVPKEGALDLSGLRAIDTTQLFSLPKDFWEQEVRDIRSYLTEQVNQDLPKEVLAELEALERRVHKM
inactive: [1] -0.052 | [2] 0.027 | [3] -0.05 | [4] 0.027 | [5] -0.035 | [6] -0.006 | [7] 0.041 | [8] 0.003 | [9] 0 | [10] -0.022 | [11] 0 | [12] 0 | [13] -0.029 | [14] -0.013 | [15] 0.005 | [16] 0.004 | [17] 0.013 | [18] -0.025 | [19] -0.148 | [20] -0.032

PRMT8 (UniProt Q9NR22)
Sequence of UniProt Q9NR22 (Q9NR22 whole entry, looked up): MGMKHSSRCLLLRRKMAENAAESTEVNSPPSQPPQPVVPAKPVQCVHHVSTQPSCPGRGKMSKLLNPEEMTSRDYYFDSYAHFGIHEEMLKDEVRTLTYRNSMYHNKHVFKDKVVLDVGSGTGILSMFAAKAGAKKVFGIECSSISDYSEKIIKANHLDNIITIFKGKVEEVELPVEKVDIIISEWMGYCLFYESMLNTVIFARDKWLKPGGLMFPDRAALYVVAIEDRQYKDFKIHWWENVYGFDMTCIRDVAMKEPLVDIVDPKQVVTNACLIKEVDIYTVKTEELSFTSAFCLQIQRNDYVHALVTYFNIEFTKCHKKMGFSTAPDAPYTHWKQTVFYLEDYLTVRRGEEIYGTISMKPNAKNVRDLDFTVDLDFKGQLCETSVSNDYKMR
inactive: [1] 0.002 | [2] 0.032 | [3] -0.036 | [4] 0.048 | [5] -0.064 | [6] 0.02 | [7] 0.064 | [8] -0.066 | [9] -0.136 | [10] 0.035 | [12] -0.149 | [13] -0.118 | [14] -0.054 | [15] 0.21 | [16] 0.029 | [17] -0.031 | [18] -0.039 | [19] -0.057 | [20] -0.006
active: [11] 0.403

PIP4P1 isoform 2 (UniProt Q86T03)
inactive: [1] -0.044 | [2] 0.102 | [3] 0.031 | [4] -0.004 | [5] 0.051 | [6] -0.016 | [7] -0.158 | [8] 0.01 | [9] 0.112 | [10] -0.037 | [11] 0.012 | [12] 0.086 | [13] -0.326 | [14] 0.095 | [15] 0.042 | [16] -0.019 | [17] 0.01 | [18] 0.054 | [19] 0.043 | [20] -0.031

PGK2 (UniProt P07205)
active: [19] -0.532
inactive: [1] 0.009 | [2] -0.036 | [3] 0.066 | [4] 0.096 | [5] 0.11 | [6] -0.013 | [7] -0.137 | [8] -0.029 | [9] -0.006 | [10] -0.092 | [11] -0.056 | [12] -0.032 | [13] -0.038 | [14] -0.134 | [15] 0.021 | [16] -0.056 | [17] -0.121 | [18] 0.172 | [20] -0.012

PLD3 (UniProt Q8IV08)
inactive: [2] -0.007 | [3] -0.043 | [4] 0.064 | [5] -0.024 | [6] -0.03 | [7] -0.007 | [8] 0.013 | [9] -0.01 | [10] 0.035 | [11] 0.008 | [12] -0.005 | [13] -0.177 | [14] -0.051 | [15] 0.009 | [16] 0.022 | [17] 0.034 | [18] 0.006 | [19] 0.024 | [20] 0.067
active: [1] -0.308

POLA2 (UniProt Q14181)
Sequence of UniProt Q14181 (Q14181 whole entry, looked up): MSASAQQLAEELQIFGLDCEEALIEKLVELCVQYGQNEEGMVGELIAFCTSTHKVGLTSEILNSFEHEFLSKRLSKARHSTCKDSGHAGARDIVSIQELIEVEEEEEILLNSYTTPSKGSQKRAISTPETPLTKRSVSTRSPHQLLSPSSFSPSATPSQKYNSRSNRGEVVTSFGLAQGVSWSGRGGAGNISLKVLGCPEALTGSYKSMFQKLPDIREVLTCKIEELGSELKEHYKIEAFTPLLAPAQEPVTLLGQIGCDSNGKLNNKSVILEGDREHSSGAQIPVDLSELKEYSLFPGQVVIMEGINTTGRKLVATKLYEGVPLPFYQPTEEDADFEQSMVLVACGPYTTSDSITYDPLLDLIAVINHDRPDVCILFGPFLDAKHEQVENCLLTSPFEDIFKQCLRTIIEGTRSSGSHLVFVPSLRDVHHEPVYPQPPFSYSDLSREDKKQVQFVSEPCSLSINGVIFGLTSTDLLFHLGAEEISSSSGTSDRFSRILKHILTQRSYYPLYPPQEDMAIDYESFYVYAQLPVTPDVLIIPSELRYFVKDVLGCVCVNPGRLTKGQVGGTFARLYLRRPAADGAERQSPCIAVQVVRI
inactive: [1] -0.038 | [2] 0.058 | [3] -0.036 | [4] -0.072 | [5] -0.101 | [6] -0.02 | [7] 0.022 | [8] 0.001 | [9] -0.04 | [10] 0.041 | [11] -0.102 | [12] -0.115 | [13] -0.129 | [14] -0.133 | [15] -0.014 | [16] 0.072 | [17] 0.054 | [18] 0.058 | [19] -0.054 | [20] -0.026

PSMD11 (UniProt O00231)
Sequence of UniProt O00231 (O00231 whole entry, looked up): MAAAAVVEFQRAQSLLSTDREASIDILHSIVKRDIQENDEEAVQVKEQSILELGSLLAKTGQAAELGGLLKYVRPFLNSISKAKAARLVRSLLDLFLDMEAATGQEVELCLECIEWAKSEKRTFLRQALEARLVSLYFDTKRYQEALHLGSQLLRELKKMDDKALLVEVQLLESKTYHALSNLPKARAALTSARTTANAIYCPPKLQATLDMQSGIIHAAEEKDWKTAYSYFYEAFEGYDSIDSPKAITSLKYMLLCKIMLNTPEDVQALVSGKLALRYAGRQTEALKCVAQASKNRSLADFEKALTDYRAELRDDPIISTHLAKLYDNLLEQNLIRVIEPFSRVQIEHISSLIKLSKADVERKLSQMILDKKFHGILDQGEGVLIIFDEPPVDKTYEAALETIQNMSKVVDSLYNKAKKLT
inactive: [1] 0.15 | [2] 0.042 | [3] 0.054 | [4] 0.068 | [5] -0.004 | [6] -0.014 | [7] -0.074 | [8] -0.043 | [9] -0.021 | [10] -0.054 | [11] 0.048 | [12] 0.04 | [13] -0.016 | [14] 0.061 | [15] -0.012 | [16] 0.027 | [17] -0.001 | [18] -0.028 | [19] 0.071 | [20] -0.092

PPT2 isoform 3 (UniProt Q9UMR5)
Sequence of UniProt Q9UMR5 (Q9UMR5 whole entry, looked up): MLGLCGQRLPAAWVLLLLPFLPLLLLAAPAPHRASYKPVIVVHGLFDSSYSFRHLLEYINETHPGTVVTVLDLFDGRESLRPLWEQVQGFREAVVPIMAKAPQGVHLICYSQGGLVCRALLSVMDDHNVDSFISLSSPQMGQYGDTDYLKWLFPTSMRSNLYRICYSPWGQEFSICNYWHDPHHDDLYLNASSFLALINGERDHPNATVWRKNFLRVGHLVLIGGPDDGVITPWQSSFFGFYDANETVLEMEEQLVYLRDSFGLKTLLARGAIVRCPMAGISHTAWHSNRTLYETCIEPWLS
active: [1] -0.301
inactive: [2] -0.013 | [3] 0.031 | [4] 0.013 | [5] 0.055 | [6] -0.045 | [7] 0.07 | [8] 0.037 | [9] 0.013 | [10] 0.034 | [11] 0.035 | [12] 0.008 | [13] -0.15 | [14] 0.017 | [15] 0.02 | [16] 0.063 | [17] 0.015 | [18] 0.018 | [19] 0.029 | [20] 0.034

PRKAG1 isoform 3 (UniProt P54619)
Sequence of UniProt P54619 (P54619 whole entry, looked up): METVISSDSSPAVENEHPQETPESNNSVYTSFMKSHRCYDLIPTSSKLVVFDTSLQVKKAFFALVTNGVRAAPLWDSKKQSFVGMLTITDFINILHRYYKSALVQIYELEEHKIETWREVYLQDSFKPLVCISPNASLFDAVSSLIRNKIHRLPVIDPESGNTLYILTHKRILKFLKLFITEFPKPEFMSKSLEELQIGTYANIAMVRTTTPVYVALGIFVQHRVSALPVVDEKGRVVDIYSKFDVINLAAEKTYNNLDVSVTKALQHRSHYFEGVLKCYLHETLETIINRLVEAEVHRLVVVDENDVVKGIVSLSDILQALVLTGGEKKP
inactive: [1] -0.098 | [2] 0.001 | [3] -0.079 | [4] -0.189 | [5] -0.056 | [6] -0.01 | [7] 0.001 | [8] 0.022 | [9] 0.007 | [10] -0.052 | [11] -0.105 | [12] -0.033 | [13] -0.069 | [14] -0.045 | [15] 0.017 | [16] 0.071 | [17] 0.04 | [18] 0.016 | [19] -0.042 | [20] -0.091

PUF60 (UniProt Q9UHX1)
inactive: [1] 0.077 | [2] -0.04 | [3] -0.022 | [5] -0.085 | [6] -0.001 | [7] 0.008 | [8] -0.046 | [9] -0.034 | [10] 0.024 | [11] -0.112 | [12] -0.029 | [13] -0.035 | [14] -0.132 | [15] 0.049 | [16] 0.028 | [17] 0.079 | [18] -0.098 | [19] -0.025 | [20] -0.092
active: [4] -0.703

PARL (UniProt Q9H300)
Sequence of UniProt Q9H300 (Q9H300 whole entry, looked up): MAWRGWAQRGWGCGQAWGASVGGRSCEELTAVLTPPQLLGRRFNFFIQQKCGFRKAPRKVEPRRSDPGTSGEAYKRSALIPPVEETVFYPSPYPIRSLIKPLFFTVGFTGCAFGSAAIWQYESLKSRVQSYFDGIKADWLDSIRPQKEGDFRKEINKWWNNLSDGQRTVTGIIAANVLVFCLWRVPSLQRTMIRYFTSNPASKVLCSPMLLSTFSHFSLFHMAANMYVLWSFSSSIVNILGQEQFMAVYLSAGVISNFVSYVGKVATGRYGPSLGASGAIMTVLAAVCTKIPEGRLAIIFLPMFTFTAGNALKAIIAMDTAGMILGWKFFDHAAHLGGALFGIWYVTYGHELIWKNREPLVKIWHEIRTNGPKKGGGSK
inactive: [1] -0.169 | [2] 0.061 | [3] 0.047 | [4] -0.011 | [5] 0.015 | [6] 0.018 | [7] 0.017 | [8] 0.051 | [9] -0.023 | [10] 0.021 | [11] 0.025 | [12] -0.06 | [13] -0.07 | [14] -0.09 | [15] 0.023 | [16] -0.07 | [17] 0.054 | [18] 0.032 | [19] -0.082 | [20] -0.017

PLIN2 (UniProt Q99541)
inactive: [1] -0.326 | [2] 0.037 | [3] 0.184 | [4] 0.03 | [5] -0.219 | [6] 0.04 | [7] -0.016 | [8] 0.047 | [9] -0.105 | [10] 0.027 | [11] 0.019 | [12] -0.194 | [13] -0.353 | [14] -0.059 | [15] 0.077 | [16] 0.203 | [17] 0.027 | [18] 0.035 | [19] -0.046 | [20] -0.044

PRMT3 (UniProt O60678)
Sequence of UniProt O60678 (O60678 whole entry, looked up): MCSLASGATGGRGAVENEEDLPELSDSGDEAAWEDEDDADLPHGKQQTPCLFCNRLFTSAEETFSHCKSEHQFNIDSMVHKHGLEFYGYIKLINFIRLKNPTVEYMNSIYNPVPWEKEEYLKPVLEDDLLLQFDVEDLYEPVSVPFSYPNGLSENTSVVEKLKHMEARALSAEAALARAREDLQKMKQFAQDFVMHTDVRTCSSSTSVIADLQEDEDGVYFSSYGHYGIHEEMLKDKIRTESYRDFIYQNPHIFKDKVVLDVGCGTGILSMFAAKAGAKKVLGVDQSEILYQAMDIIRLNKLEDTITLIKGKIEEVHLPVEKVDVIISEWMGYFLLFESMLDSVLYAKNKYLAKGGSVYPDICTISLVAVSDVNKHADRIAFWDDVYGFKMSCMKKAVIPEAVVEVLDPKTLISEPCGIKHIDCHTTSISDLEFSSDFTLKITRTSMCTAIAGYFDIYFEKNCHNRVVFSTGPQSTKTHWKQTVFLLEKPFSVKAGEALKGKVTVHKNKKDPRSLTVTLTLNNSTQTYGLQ
inactive: [1] 0.048 | [2] 0.034 | [3] -0.155 | [4] 0.011 | [5] -0.153 | [6] -0.02 | [7] -0.044 | [8] -0.004 | [9] -0.126 | [10] 0.081 | [11] 0.042 | [12] -0.05 | [13] -0.187 | [14] -0.034 | [15] 0.055 | [16] 0.041 | [17] 0.042 | [18] -0.023 | [19] -0.027 | [20] -0.027

PDS5A (UniProt Q29RF7)
inactive: [1] -0.055 | [2] 0.008 | [3] -0.397 | [4] -0.164 | [5] -0.3 | [6] 0.001 | [7] 0.08 | [8] 0.123 | [9] -0.231 | [10] 0.157 | [11] -0.076 | [12] -0.024 | [13] -0.061 | [14] 0.018 | [15] 0.306 | [16] 0.062 | [17] 0.068 | [18] 0.017 | [19] -0.103 | [20] -0.075

PDE2A (UniProt O00408)
Sequence of UniProt O00408 (O00408 whole entry, looked up): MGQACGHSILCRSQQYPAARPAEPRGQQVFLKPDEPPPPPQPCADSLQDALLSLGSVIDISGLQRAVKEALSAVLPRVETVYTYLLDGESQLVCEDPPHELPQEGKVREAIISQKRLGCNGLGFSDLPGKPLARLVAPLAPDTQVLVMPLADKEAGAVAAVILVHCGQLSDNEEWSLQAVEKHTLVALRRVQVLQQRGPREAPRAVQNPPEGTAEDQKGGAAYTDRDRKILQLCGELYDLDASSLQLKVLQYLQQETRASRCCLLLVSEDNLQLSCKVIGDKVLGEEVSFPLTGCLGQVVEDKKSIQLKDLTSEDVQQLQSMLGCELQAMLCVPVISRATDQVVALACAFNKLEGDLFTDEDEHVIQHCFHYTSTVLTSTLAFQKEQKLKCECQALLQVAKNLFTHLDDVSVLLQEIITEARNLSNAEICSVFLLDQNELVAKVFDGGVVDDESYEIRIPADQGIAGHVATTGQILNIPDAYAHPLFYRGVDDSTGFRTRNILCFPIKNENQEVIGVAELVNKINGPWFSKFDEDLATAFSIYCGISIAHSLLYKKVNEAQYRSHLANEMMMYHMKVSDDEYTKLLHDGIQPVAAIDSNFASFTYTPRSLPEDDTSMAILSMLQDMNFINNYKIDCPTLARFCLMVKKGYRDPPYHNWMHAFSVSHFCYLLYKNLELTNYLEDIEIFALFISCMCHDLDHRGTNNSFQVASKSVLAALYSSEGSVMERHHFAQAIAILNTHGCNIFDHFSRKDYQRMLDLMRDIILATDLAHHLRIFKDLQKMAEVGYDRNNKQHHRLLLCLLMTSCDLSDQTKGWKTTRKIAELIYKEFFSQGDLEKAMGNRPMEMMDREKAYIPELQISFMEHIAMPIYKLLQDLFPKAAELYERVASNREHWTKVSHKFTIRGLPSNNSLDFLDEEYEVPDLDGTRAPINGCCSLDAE
inactive: [1] 0.021 | [2] -0.02 | [3] 0.023 | [4] 0.016 | [5] -0.103 | [6] -0.012 | [7] 0.063 | [8] -0.03 | [9] -0.031 | [10] -0.051 | [11] 0.035 | [12] -0.008 | [13] -0.018 | [14] -0.033 | [15] -0.082 | [16] 0.118 | [17] -0.032 | [18] 0.035 | [19] -0.052 | [20] 0.018

PSMC6 (UniProt P62333)
Sequence of UniProt P62333 (P62333 whole entry, looked up): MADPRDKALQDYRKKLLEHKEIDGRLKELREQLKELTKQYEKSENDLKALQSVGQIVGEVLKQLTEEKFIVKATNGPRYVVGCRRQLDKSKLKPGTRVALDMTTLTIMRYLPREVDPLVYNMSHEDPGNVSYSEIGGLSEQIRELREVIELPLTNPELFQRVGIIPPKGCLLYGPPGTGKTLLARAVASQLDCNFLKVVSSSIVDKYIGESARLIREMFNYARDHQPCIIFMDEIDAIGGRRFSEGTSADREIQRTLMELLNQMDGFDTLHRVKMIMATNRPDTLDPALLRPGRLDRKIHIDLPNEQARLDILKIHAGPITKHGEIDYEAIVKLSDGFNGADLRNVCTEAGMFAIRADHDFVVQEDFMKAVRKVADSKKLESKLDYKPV
inactive: [1] 0.069 | [2] 0.008 | [3] -0.029 | [4] 0.069 | [5] 0.039 | [6] -0.02 | [7] -0.068 | [8] 0.002 | [9] 0.104 | [10] -0.048 | [11] 0.007 | [12] 0.015 | [13] 0.069 | [14] 0.075 | [15] -0.015 | [16] -0.005 | [17] -0.048 | [18] -0.035 | [19] 0.072 | [20] -0.075
